This note sets out measurements from ChEMBL document CHEMBL3988442, “University of Dundee, Small-Polar-MMV Screening Library” (2021).

Molecules are shown by their SMILES. Among all 48,000 compounds or so, about 13,000 (27%) showed an effect of 50% or more. Some of the results follow.

The test system of the assay is Wolbachia pipientis. Nature of the assay: Anti-Wolbachia Cell-Based Screen. It counts as functional. Further details: scale not given: in the data most compounds retested in dose-response had high values. The following applies: 5 µM.
For the molecule `CCc1nc(CN(C)Cc2nnc(-c3cccs3)o2)cs1`, the “Percent Effect” value was -11.05%. Consider `CC(=O)c1cccc(NC(=O)N(CCO)C2CCc3ccccc32)c1` (configuration not stated), for which the “Percent Effect” value is given as 6.805%.

Regarding `O=c1c2cccc(F)c2ncn1CCN1CCOCC1`, the “Percent Effect” value came out at 0.8234%. Regarding `CSc1ccc2c(C)cc(N[C@@H](C)CO)nc2c1`, the “Percent Effect” value is listed as -9.02%. In the case of `COc1ccc(CN2C[C@H]3CC[C@](O)(c4ccc(C)cn4)[C@H]3C2)c(F)c1.O=C(O)CC(O)(CC(=O)O)C(=O)O` it was -13.42%; in that of `COc1ccc(Nc2nc3c(C)nn(C)c3c(=O)n2C)c(OC)c1`, -1.628%; in that of `CCN1CCN(C(=O)C2CCOC2)c2ccccc21` (configuration not stated), 120.4%.

In the case of `CC(CNS(N)(=O)=O)Oc1ccc(Cl)cc1` (configuration not stated), the “Percent Effect” value was -13.16%.

In the case of `Cn1ccnc1-c1ccc(NC[C@H]2CCc3ccccc3O2)nn1`, the “Percent Effect” value is 2.045%.

Regarding `CCc1ncnc2c1CCN(C(=O)c1cccn1C)CC2`, the “Percent Effect” value is on record as -9.929%. Regarding `CN(C)C(=O)NCC(=O)N(C)Cc1cc(-c2ccccc2)no1`, the “Percent Effect” value was 2.31%. For the molecule `Cc1nc(-c2cccc(C(=O)O)c2)cc(C2CCCN(C(C)C)C2)n1` (configuration not stated), the “Percent Effect” value is listed as 109.5%. The result for `O=C1NCCN(Cc2ccccc2)C1CC(=O)N1CCc2n[nH]cc2C1` (configuration not stated) reads -21.59%. Regarding `CC(CCn1cccn1)Nc1ccc(-c2nccn2C)nn1` (configuration not stated), the “Percent Effect” value is -7.65%. Consider `Fc1ccc(CN2CCC3(CCCN(c4nncs4)C3)C2)cc1.O=C(O)C(F)(F)F` (configuration not stated), for which the “Percent Effect” value is listed as 5.699%. In the case of `O=C(Cc1ccccc1Cl)NCC1CCN(Cc2ccsc2)CC1` it was 104.9%; in that of `O=C(c1cc(C2CC2)[nH]n1)N1CCCN(c2nccs2)CC1`, -25.45%; in that of `CC(C)(C)NC(=O)N1CCC(NC(=O)Cc2cccnc2)CC1`, -14.05%. Turning to `O=C(O)C(F)(F)F.c1coc(CN2CC[C@H]3O[C@@H](COCC4CC4)CC[C@H]32)c1`, the “Percent Effect” value is 103.1%. On to `Cc1nc(CN2CCOC(Cn3cccn3)C2)nc2ccccc12` (configuration not stated), for which the “Percent Effect” value is listed as 103.8%. In the case of `COc1ncc(C(=O)N2CCC(c3nc(C)n4ccsc34)CC2)cn1`, the “Percent Effect” value turned out to be 120.4%. Consider `Cc1ccc(CNCCOc2ccc(S(C)(=O)=O)cc2)cc1`, for which the “Percent Effect” value was 14.5%. For `CCC(=O)N1CCN(C(=O)NC2CCc3ccccc3C2)CC1` (configuration not stated), the “Percent Effect” value is reported as -5.895%.

Regarding `COCCC(=O)N1CCCC1c1nc(C)c2c(n1)N(C)C(=O)CC2` (configuration not stated), the “Percent Effect” value was 147.7%. Turning to `O=C(Nc1ccccc1F)N(CCO)Cc1ccsc1`, the “Percent Effect” value was -6.968%. As for `CC(C)C(=O)N(C)Cc1nc(N2CCCC2)ncc1-c1ccncc1.Cl`, the “Percent Effect” value amounted to 82.87%. As to `O=S1(=O)NCC2(CCCN(Cc3ccccn3)C2)Oc2ncccc21` (configuration not stated), the “Percent Effect” value came out at 140.3%. Turning to `Cc1nn(-c2ccccc2)c(C)c1-c1ccnc(N2CCCOCC2)n1`, the “Percent Effect” value is reported as 7.099%. On to `COC(=O)c1ccc(S(=O)(=O)NC2CNC(=O)C2)cc1` (configuration not stated), for which the “Percent Effect” value is 131%. The result for `Cc1cc2c(=O)n3c(nc2s1)CCN(C(=O)c1cnn(C)c1C)CC3` reads -11.91%; that for `Cc1cccc(CN(Cc2cccnc2)C2CC(C)(C)NC(C)(C)C2)n1.O=C(O)CC(O)(CC(=O)O)C(=O)O`, 68.09%; that for `Cc1cc(C(=O)N2CCc3ncc(CN4CCCC4)n3CC2)no1.O=C(O)C(F)(F)F`, -20%. With `CCCN1CCC(N(C)CCC(=O)Nc2ccccc2SC)CC1`, the “Percent Effect” value is reported as -1.207%. The result for `COCc1ncn2c1CN(S(=O)(=O)c1cccc(OC)c1)CC2` reads 5.522%; that for `O=C(CN1CCC(C(=O)c2cc(F)ccc2F)CC1)NC1CC1`, -20.5%. On to `N#Cc1cccc(Cl)c1NCCCc1nc(=O)[nH][nH]1`, for which the “Percent Effect” value came to -19.22%. As for `Cc1nc(C)n(CC2CN(Cc3cccnc3)CCO2)n1` (configuration not stated), the “Percent Effect” value turned out to be 5.869%. Regarding `CN1CCN(C(=O)NC2CC2)Cc2cccnc21.O=C(O)C(F)(F)F`, the “Percent Effect” value is reported as -1.72%. Consider `Cc1nnc(SC2CCN(c3sccc3C#N)C2=O)[nH]1` (configuration not stated), for which the “Percent Effect” value is 106.7%.

In the case of `O=C(O)C(F)(F)F.O=C1CC[C@]2(CC[C@@H](NC3CCOC3)CC2)N1Cc1ccccc1` (some centres not stated), the “Percent Effect” value came to -11.81%. For the molecule `Cc1cccc(N2CCC(N3CCCC4(CN(C)C(=O)O4)C3)CC2)c1C` (configuration not stated), the “Percent Effect” value is 11.85%. Consider `Cc1ccc(C(=O)N2C[C@H](NS(C)(=O)=O)[C@@H](C(C)C)C2)cc1F`, for which the “Percent Effect” value is given as 7.707%. In the case of `CCN(CC)C1COc2ccc(Br)cc2C1=O` (configuration not stated), the “Percent Effect” value is 104.3%. Consider `Cn1nnnc1SCCNC(=O)C1CCN(C(=O)C2CC2)CC1`, for which the “Percent Effect” value is 0.3316%. For the molecule `CN(CCCc1cnn(C)c1)C(=O)Nc1cccc2[nH]ncc12`, the “Percent Effect” value is listed as -6.714%. In the case of `NC(=O)C1CCN(CCc2ccc(NCc3cccnc3)cc2)CC1`, the “Percent Effect” value is recorded as -10.11%. `Cc1cnc(C(=O)N2CCC3(CC2)C(=O)NCCN3CC(C)C)cn1`: the “Percent Effect” value was 4.389%. For `CC(=O)N1Cc2ccccc2C[C@H]1C(=O)N(C)Cc1ccccn1`, the “Percent Effect” value is on record as -7.664%. With `O=C(O)CNC(=O)Cc1csc(-c2ccccc2F)n1`, the “Percent Effect” value was 127.8%.

For the molecule `Cc1nc2c(c(N3CCC(O)(CN4CCCC4)CC3)n1)CCN(C)CC2`, the “Percent Effect” value is on record as -16.37%. On to `CC(C)COc1ccccc1CN(C)C(=O)c1cc(=O)[nH]c(=O)[nH]1`, for which the “Percent Effect” value is -33.98%. For the molecule `Cc1cn2c(n1)C(CNCc1cnn3ccccc13)CCC2` (configuration not stated), the “Percent Effect” value is on record as 10.2%. Consider `O=C1N(c2cccc(Cl)c2)Cc2nc(=O)[nH]n21`, for which the “Percent Effect” value amounted to -8.298%.

`CCCC(=O)NC1CCCN(c2nc3ccccc3cc2CO)C1` (configuration not stated): the “Percent Effect” value is 0.5391%. For `COCCn1cnnc1CN(C)c1nc(N)ncc1C`, the “Percent Effect” value was 15.34%. In the case of `O=C(NC1CC1)C1CN(Cc2ccc3c(c2)OCCO3)CCN1` (configuration not stated) it was -21.08%. Consider `CC(OCC1CC1)C(=O)NCc1ccc(Cn2ccnc2)cc1` (configuration not stated), for which the “Percent Effect” value is reported as -1.593%.

Consider `O=C(c1cnccn1)N1CCN(Cc2csc(-c3ccccc3)n2)CC1`, for which the “Percent Effect” value was 5.031%. In the case of `CNC(=O)c1ccc(C(=O)N2CCCC(n3cc(C)cn3)C2)cn1` (configuration not stated) it was -2.2%; in that of `CCc1nc(C2CCCN(c3nccc(C)n3)C2)no1` (configuration not stated), -0.3429%.

As for `COc1ccc(CNCC2CCN(c3ccccc3OC)C2)cc1O` (configuration not stated), the “Percent Effect” value is reported as 114.3%. As for `Cc1c(Cl)cccc1NC(=O)c1nc[nH]n1`, the “Percent Effect” value was determined as 83.83%. For `COCc1nccc(C2CCCN(Cc3ccc(C#N)cc3F)C2)n1` (configuration not stated), the “Percent Effect” value was 7.365%. For the molecule `CNC(=O)[C@@H](c1ccccc1OC)N1CCC[C@H]1C(=O)N1CC[C@@H](O)C1.Cl`, the “Percent Effect” value is given as 4.858%.

As to `CN1CC[C@H](c2nnc(Cc3c[nH]c4ccccc34)o2)C1`, the “Percent Effect” value was -2.7%. As to `COCCN1CCC(CNC(=O)C2(c3cc(C)cc(C)c3)CC2)CC1`, the “Percent Effect” value came to 106.5%.

Take `COc1ccc2c(c1)C(NCCc1c(C)noc1C)CCCO2` (configuration not stated): the “Percent Effect” value is -2.374%. Turning to `CC(C)CC(=O)NCc1cccc(OCCN(C)C2CCOCC2)c1`, the “Percent Effect” value turned out to be -19.6%. As to `CCS(=O)(=O)N1CCC2(CN(c3cccc(C)n3)C2)C1.O=C(O)C(F)(F)F`, the “Percent Effect” value is given as 1.878%. As to `CC1CCN(C(=O)CCN2Cc3ccccc3C[C@H]2C(N)=O)C1` (some centres not stated), the “Percent Effect” value was -2.608%.

`CC(C)CC(=O)N1CC(=O)c2sc(NC3CCCCC3)nc2C1`: the “Percent Effect” value is reported as 104.9%. As for `Cc1nc(C2CCCN2C(=O)CNS(C)(=O)=O)no1` (configuration not stated), the “Percent Effect” value stood at -1.869%. As for `COCc1nc(CNC2CSCCSC2)no1`, the “Percent Effect” value is 8.788%. On to `CN1CCN(CCCN(C)S(=O)(=O)CC2CCCCC2)CC1`, for which the “Percent Effect” value was -9.559%. With `Cc1n[nH]c(C)c1-c1cc(-c2cccc(O)c2)nc(N)c1C#N`, the “Percent Effect” value is 88.86%.

As to `COCC(=O)NC1CCCN(c2ccc(C)cc2)C1=O` (configuration not stated), the “Percent Effect” value was 11.31%. Take `CCN(Cc1cccc(C(N)=O)c1)c1ccccc1`: the “Percent Effect” value is given as 7.168%.

For the molecule `CCc1nc(C2CCCN2c2ncc(C(F)(F)F)cc2Cl)no1` (configuration not stated), the “Percent Effect” value is 16.09%. In the case of `CCNc1nc(-c2cccnc2)c(-c2ccnc(N3CCCC3)n2)s1` it was 59.83%; in that of `Cn1ccnc1CN1C[C@@H](CN2CCC(CO)CC2)[C@@H](CO)C1`, -24.97%. As to `c1ccc(NCc2cn3c(n2)CN(Cc2ccoc2)CC3)nc1`, the “Percent Effect” value stood at 6.648%. In the case of `Cc1cc(C(=O)N2CCCC(n3cncn3)C2)c(C)n1C1CC1` (configuration not stated) it was 0.2394%.

For `Cc1nc(CN2C(=O)C[C@@H]3[C@@H]2CCN3S(C)(=O)=O)cs1`, the “Percent Effect” value was found to be 77.62%. Turning to `Cc1nc2ccccc2c(=O)n1CCC(=O)N1CCSCC1`, the “Percent Effect” value is recorded as -8.454%. In the case of `COCCN(CC(F)F)c1cc(COC)nc2ncnn12`, the “Percent Effect” value was determined as 3.034%. With `O=C(O)CCCN1C[C@@H](c2ccccc2F)[C@@]2(CCCCC(=O)N2)C1`, the “Percent Effect” value is 110%. `CCN(C)CC(=O)N1CCN(Cc2ccccc2)[C@@H]2CS(=O)(=O)C[C@@H]21`: the “Percent Effect” value amounted to -19.14%.

As to `CC(=O)c1ccc(N2CCC(CO)(CCOc3ccccc3)CC2)nc1`, the “Percent Effect” value is -10.96%. In the case of `CCCN1CCCC1c1nc(Cc2ccc(F)cc2)no1` (configuration not stated) it was -11.63%; in that of `CC(C)(CNC(=O)C1CCCCN1S(C)(=O)=O)N1CCOCC1` (configuration not stated), 1.375%; in that of `Cn1cnc2c1CCN(CCCc1ccccc1)C2`, 0.7928%.

For the molecule `FC(F)(F)COCCN1CCN(c2ccc3nncn3n2)CC1`, the “Percent Effect” value is given as -1.16%. For `O=C(C[C@H]1[C@H]2CN(Cc3ccsc3)C[C@@H]12)N1CCCC1.O=C(O)C(F)(F)F`, the “Percent Effect” value was found to be -30.77%.

Turning to `CC(C)(C)N1CC(C(=O)NCc2noc(Cc3ccccc3)n2)CC1=O` (configuration not stated), the “Percent Effect” value is on record as -0.1463%. With `OC1(CN2CCOC(Cn3cccn3)C2)CCCCC1` (configuration not stated), the “Percent Effect” value turned out to be 99.61%. With `COc1cc2c(nn1)CCN(Cc1nnc(Cc3ccccc3)o1)C2`, the “Percent Effect” value was determined as 16.22%.

Consider `Cn1ncc2c(=O)[nH]c(CN3CCC(Cc4ccccc4)CC3)nc21`, for which the “Percent Effect” value is recorded as -8.773%. As for `Cc1cc(C)c2nc(CNC3CCCNC3=O)cc(O)c2c1` (configuration not stated), the “Percent Effect” value is -9.599%. As to `O=C(O)C(F)(F)F.O=C(O)C(F)(F)F.c1coc(CN2CCCn3c(CN4CCOCC4)nnc3C2)c1`, the “Percent Effect” value is reported as 102%. On to `Cc1[nH]ncc1CCCNC(=O)N1CCOC(C)C1` (configuration not stated), for which the “Percent Effect” value was -4.876%. With `O=C1CC(c2ccc(C(=O)O)cc2)c2ncn(-c3ccc(F)cc3)c2N1` (configuration not stated), the “Percent Effect” value was determined as -3.148%. Consider `COc1cc(C)nc(N2CCN(C(=O)CCc3cccs3)CC2)n1`, for which the “Percent Effect” value is given as -2.18%.
